# Measurements from PubChem BioAssay (NCATS).
# Where “and” joins values, the source holds several entries; their conditions need not be identical. Equal entries are not always repeated. Inconclusive results are not listed. Some structures have more than one record in an assay (separate samples or runs), and their calls can disagree. Calls of active or inactive are those of the source. Calls come from the whole dose curve; as a rule, active = well fitted cell-killing curve with a large enough effect; inconclusive = small, poorly fitted or top-dose-only effect; inactive = flat fitted curve, though single readings scatter.
# Assay: Cellular viability qHTS for adrenocortical cancer (ACC) cell line NCI-H295R (AID 1963990); note: nearly all actives have a fitted effect of over 60% in size
# Conditions: CellTiter-Glo ATP luminescence, 48 h; series mostly up to 46.1 µM; activity change, negative = viability loss: at the top concentration
# Source text: PI: Naris Nilubol, MD Surgical Oncology Program, National Cancer Institute (NCI) National Institute of Health (NIH), Bethesda, Maryland Adrenocortical cancer (ACC) is a rare malignancy with poor survival outcomes and few treatment options. Currently, mitotane is the only FDA-approved therapy for ACC. Although adjuvant radiation therapy is rarely utilized, it has the potential to improve survival in select cases. Through a quantitative high-throughput drug screen (qHTS), we identified auranofin (AF), a thioredoxin reductase (TXNRD) inhibitor, as a promising candidate drug. This study aims to evaluate whether AF can enhance the efficacy of radiation therapy in the treatment of ACC. Two human ACC cell lines, SW-13 and NCI-H295R, were screened using the National Center for Advancing Translational Sciences (NCATS) Pharmaceutical Collection (NPC) and the Mechanism Interrogation PlatE (MIPE) library (~4,991 compounds). CellTiter-Glo (Cat # G7570, Promega, Madison, WI) was utilized to measure cell viability. Described herein are the results of the corresponding viability assay.
# PROTOCOL TABLE (as described by Inglese J, Shamu CE and Guy RK. 2007) SEQUENCE No. (e.g., 1, 2, 3, etc.); […] (e.g., Cells, Incubation, Reagent, etc.); VALUE; DESCRIPTION. 1; Cells; 5 uL; white, solid-bottom, 1536-well tissue-culture treated plates. 2; Time; overnight culture at 37C with 5% CO2. 3; Compounds and control; 23 nL; Kalypsis pin tool (Wako USA) equipped with a 1536-well pin head to transfer to the assay plates. 4; Time; 48 hours; 37C with 5% CO2. 5; Reagent; 4 uL; CellTiter-Glo luminescent substrate mix. 6; Time; 20 min at room temperature. 7; Detection; Luminescence; ViewLux plate reader NOTES (numbers refer to Sequence numbers above) 1. NCI-H295R cells were harvested from a T175 flask and resuspended in ITS-supplemented DMEM serum-free medium at a concentration of 300 000 cells/mL. Then 5 uL of resuspended cells were dispensed into each well of white, solid-bottom, 1536-well tissue-culture-treated plates using a multidrop combi dispenser. The plates were covered with stainless steel gasket lids. 2-3. The plates were cultured overnight at 37C with 5% CO2. Twenty-three nL of compounds (eight selected concentrations from the NPC / MIPE) or positive control (10 mM stock of bortezomib) in DMSO was transferred to each well of the assay plate using a pin tool (Kalypsys, San Diego, CA, USA). The final concentration of the compounds in the 5 uL assay volume ranged from 0.5 nM to 46 uM. 4-6. After 48 hours of incubation at 37C and 5% CO2, 4 uL of CellTilter-Glo luminescent substrate mix (Promega, Madison, WI, USA) was added to each well. Then the plates were incubated for 20 minutes at room temperature. 7. After incubation, luminescence was measured using a ViewLux plate reader (PerkinElmer, Waltham, MA, USA) with a clear filter was used to measure the number of metabolically competent cells. To determine compound activity in the qHTS assay, the titration-response data for each sample was plotted and modeled by a four-parameter logistic fit yielding IC50 and efficacy (maximal response) values. Raw plate reads for each titration point were normalized relative to positive control ([…], 100% inhibition) and DMSO-only wells (basal, 0%). REFERENCES: Inglese J, Shamu CE and Guy RK, Reporting data from high throughput screening of small molecule libraries, Nature Chemical Biology, 2007, 3(8): 438-441. doi.org/10.1038/nchembio0807-438.
SMILES,"activity change, negative = viability loss",Potency
C[C@@]1(c2cc(-c3cncnc3)c(F)cc2F)CCSC(N)=N1,4.41% (inactive),
Nc1nc2ncc(CNc3ccc(C(=O)N[C@@H](CCC(=O)O)C(=O)O)cc3)nc2c(=O)[nH]1,-27.5% (inactive),
C=CCc1ccc(O)c(OC)c1,9.49% (inactive),
CC(=O)OCC(=O)[C@@]1(O)CCC2C3CCC4=CC(=O)CC[C@]4(C)C3[C@@H](O)C[C@@]21C (stereo not given in full),-9.23% (inactive),
CCOc1cc(N)c(Cl)cc1C(=O)NCC1CN(Cc2ccc(F)cc2)CCO1 (stereo not given),,inactive
O=C1c2c(O)ccc(O)c2C(=O)c2c(NCCNCCO)ccc(NCCNCCO)c21,,4.11 µM (active) and 3.98 µM (active)
Cc1cc2cc(Oc3ccnc(Nc4cccc(CS(=O)(=O)NCCN(C)C)c4)n3)ccc2[nH]1,,25.1 µM (active)
C=CCN1C[C@H](C(=O)N(CCCN(C)C)C(=O)NCC)C[C@@H]2c3cccc4[nH]cc(c34)C[C@H]21,5.85% (inactive),
CN1C[C@@H]2C[C@H]1CN2c1cc2c(cc1F)c(=O)c(C(=O)O)cn2C1CC1,-10.3% [at 20 µM] (inactive),
NCCc1ccn[nH]1,-2.3% (inactive),
O=C(O)C(Cc1cc(I)c(O)c(I)c1)c1ccccc1 (stereo not given),-9.08% (inactive),
CCCCOc1ccc(CC(=O)NO)cc1,-17% (inactive),
Cc1nnc(NS(=O)(=O)c2ccc(N)cc2)s1,,inactive
Cc1cccc(C(=O)O)c1O,-15.5% (inactive),
CNC(=O)[C@H]1O[C@@H](n2cnc3c(NCc4cccc(I)c4)nc(Cl)nc32)[C@H](O)[C@@H]1O,1.78% (inactive),
CN(C)CCN(Cc1ccc(Cl)cc1)c1ccccn1,-10.8% (inactive),
C[C@@H](O)[C@H](N)C(=O)O,-10.7% [at 20 µM] (inactive),
C[C@H](CS)C(=O)N1CCC[C@H]1C(=O)O,-25.6% (inactive),
CCN(CC)CCOc1ccc(Cc2ccccc2)cc1,,18.4 µM (active) and inactive
NC(CS)C(=O)O (stereo not given),-9.17% (inactive),

SMILES,"activity change, negative = viability loss",Potency
CC(=O)Oc1ccccc1C(=O)Nc1ncc([N+](=O)[O-])s1,-0.748% (inactive),
C[n+]1cc2c3c(ccc2c2ccc4cc5c(cc4c21)OCO5)OCO3,,1.42 µM (active)
COc1cc(Nc2c(C#N)cnc3cc(OCCCN4CCN(C)CC4)c(OC)cc23)c(Cl)cc1Cl,,4.61 µM (active) and 3.55 µM (active)
O=Cc1ccccc1C=O,-7.17% (inactive),
Cn1cc(-c2cnn3c(N)c(Br)c(C4CCCNC4)nc23)cn1 (stereo not given),-7.87% (inactive),
CC(NN)c1ccccc1 (stereo not given),-14.6% [at 20 µM] (inactive),
C=C[C@@]1(C)CC(=O)[C@]2(O)[C@@]3(C)[C@@H](O)CCC(C)(C)[C@@H]3[C@H](O)[C@H](OC(C)=O)[C@@]2(C)O1,8.29% (inactive),
COC1(c2sc3c(N4CCOCC4)nc(-c4cnc(N)nc4)nc3c2C)COC1,,0.501 µM (active)
COc1ccccc1[C@H](c1cccc2ccccc12)[C@@](C)(C#N)C(=O)N1CCC(c2cccc(C(F)(F)F)c2)CC1,-14.8% (inactive),
CCN1CCN(c2cc3c(cc2F)c(=O)c(C(=O)O)cn3C2CC2)CC1,-13.6% (inactive),
CNCc1ccc(C)c(NC(=O)c2ccc(Nc3nc(-c4ccccc4)c4ccccc4n3)cc2)c1,,6.31 µM (active)
O=C1CCC(N2C(=O)c3ccccc3C2=O)C(=O)N1 (stereo not given),,inactive
NC(=O)/C(=C/n1cnc(-c2cc(C(F)(F)F)cc(C(F)(F)F)c2)n1)c1cncnc1,,3.16 µM (active)
Nc1ccc(F)cc1NC(=O)c1ccc(CNC(=O)/C=C/c2cccnc2)cc1,,3.55 µM (active)
CC[C@H](C)[C@H](N)C(=O)O,-21.5% (inactive),
COC(=O)Nc1ccc(-c2nc(N3CCOCC3)c3cnn(C4CCN(Cc5cccnc5)CC4)c3n2)cc1,,5.01 µM (active)
CC(C(O)c1ccc(O)cc1)N1CCC(Cc2ccccc2)CC1 (stereo not given),-13.4% (inactive),
CC(C)NCCCC1(C(N)=O)c2ccccc2-c2ccccc21,-3.01% (inactive),
CCc1ccc(CCOc2ccc(CC3SC(=O)NC3=O)cc2)nc1 (stereo not given),,inactive
O=C(Nc1ccc([N+](=O)[O-])cc1Cl)c1cc(Cl)ccc1O,,224 nM (active) and 1 µM (active)
